# Rows were chosen to be rich in hits. Some 3.4% of all compounds tested hit in one or more screens of this group.
# FBW7 activator = activators of human E3 ligase FBW7. AlphaScreen FBW7–phospho-cyclin E peptide binding, activator screen. normalized activity (activation), % at 26.1 µM. AID 1259310. 0.13% of 650,000 active; in the data active = normalized activity above about 1.9%;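 also: purified mutant Fbw7 with reduced substrate affinity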
# TEAD-YAP block = TEAD-YAP interaction inhibition; 1.4% of 640,000 active; HEK-TIYL cells, TEAD-Gal4/YAP UAS-luciferase luminescence; inhibition, % at 9.12 µM; AID 1259422; in the data active = inhibition above about 32%;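 also: 0% = median of test compound wells and 100% = reference inhibitor wells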
# MITF inh = inhibitors of human MITF; O75030; AlphaScreen MITF homodimerization, bead proximity signal; inhibition, % at 2.6 µM; 0.91% of 650,000 active; AID 1259374; in the data active = inhibition above about 50%;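 also: 0% = vehicle wells with protein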
# GPR151 activ = human GPR151 activation | Q8TDV0 | PathHunter beta-arrestin GPR151 cells, luminescence | activation, % at 11.2 µM | 1% of 650,000 active | AID 1508602; in the data active = activation above about 4.9%;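 also: 0% = median of compound wells and 100% = cells with positive control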
# Starred values were filed as active, the others as inactive.
SMILES,FBW7 activator,TEAD-YAP block,MITF inh,GPR151 activ
COc1ccc(C(=O)COC(=O)c2ccc(Br)cc2)cc1,0,-2,-5,1
CC(Sc1nnc(C(F)(F)F)n1N)C(=O)NC(c1ccccc1)c1ccccc1 (centres undefined),0,33*,-3,-2
Cc1cc(Sc2nc3c(C)cccn3c(=O)c2C=O)ncn1,1.9*,-2,-1,0
CC(=O)N1CCN(Cc2ccccc2[N+](=O)[O-])CC1,0,1,-14,0
Fc1ccc(Nc2nc(Cc3ccccc3)nc3sc4c(c23)CCCC4)c(F)c1,0,3,5,0
Cc1cc(C(=O)Nc2ccc3c(c2)OCCO3)cs1,0,41*,10,-5
COc1ccc(N2C(=O)CSC2c2cccc(C(F)(F)F)c2)cc1Cl (centres undefined),1,2,2,0
COc1cccc2c1CC(c1nc3ccc(-c4ccnc(N)n4)cc3[nH]1)CO2 (centres undefined),0,50*,8,-1
COc1ccc(C(=O)Nc2ccc3sc(C)nc3c2)cc1,0,-23,9,-1
CCCOc1ccc(C2=[N+]([O-])C3(CCCCC3=O)N(O)C2(C)C)cc1 (centres undefined),0,55*,-2,1
O=C1NC(c2cccc(Br)c2)C(C(=O)c2cccs2)C(O)(C(F)(F)F)N1 (centres undefined),0,5,19,1
CC(C)(C)c1cc(-c2nc3ccccc3[nH]2)n[nH]1,0,96*,-2,-10
C/C=C/C(=O)Nc1ccc(-c2ccc(NC(=O)/C=C/C)c(OC)c2)cc1OC,1,61*,8,0
COc1ccc(/C=N/NC(=O)CCC(=O)Nc2ccc(Cl)cc2C)cc1OC,0,-1,-3,-1
Cc1cc(C(=O)N/N=C/c2ccc(O)c(O)c2O)c(C)n1-c1ccccc1,-1,7,39,1
CCOC(=O)c1[nH]c(C)c(C(=O)N2CCc3ccccc32)c1C,0,49*,-4,0
O=C(N/N=C/c1ccc(O)c(O)c1O)c1ccccc1-n1cccc1,-1,9,56*,-1
O=C(Nc1ccccc1[N+](=O)[O-])c1cc(=O)c2ccccc2o1,0,-28,9,1
COc1cccc(OC)c1C(=O)Nc1ccc([N+](=O)[O-])cn1,0,5,10,0
CSCC(=O)NCc1c(C)ncc2c1CCN(C(=O)Cc1c(F)cc(F)cc1F)C2,0,-2,13,1
COc1cc(CN2CCC(O)CC2)cc(Br)c1O,0,-8,39,0
COc1cccc(C=Nc2cnn(C)c2C(N)=O)c1O,3.6*,-2,0,0
O=C(CC1(C(=O)Nc2ccccc2Cc2ccccc2)CCCC1)N1CCOCC1,0,1,2,0
CC(Oc1ccccc1)C(=O)Nc1ncc(Cc2ccccc2)s1 (centres undefined),0,42*,0,-1
CCOC(=O)CS(=O)(=O)c1ccc(C(=O)NCc2ccc(OC)cc2)cc1[N+](=O)[O-],0,8,11,0
SMILES,FBW7 activator,TEAD-YAP block,MITF inh,GPR151 activ
Cc1cc(N2CCCCC2)nc(NCCNC(=O)c2ccco2)n1,0,41*,-8,2
O=C(Nc1cnn(C23CC4CC(CC(C4)C2)C3)c1)c1cnn2cccnc12,0,58*,4,0
COC(=O)CCNc1ccc(O)c2c1C(=O)c1ccccc1C2=O,0,2,17,0
Nc1ccc(N2C(=O)c3ccc(N)cc3C2=O)cc1,0,34*,8,0
COc1cc(C(=O)Nc2ncc(Cc3ccc(Cl)cc3)s2)cc(OC)c1OC,0,58*,-3,0
NS(=O)(=O)c1cccc(Nc2nccc(-c3ccccc3)n2)c1,0,91*,4,-1
COc1ccccc1-c1nnc(SCc2nc3ccccc3[nH]2)n1C,0,7,7,0
COc1ccc(CN2CCSCC2)cc1OCc1ccccc1,0,-2,15,0
O=C1CCN(C(=O)c2ccccc2)c2ccccc2N1,0,5,3,0
c1ccc(Nc2cc(-c3ccnc(Nc4ccccc4)c3)ccn2)cc1,0,38*,11,-1
COc1ccc(C2(C(=O)NC(C)c3nc(-c4ccncc4)n[nH]3)CC2)cc1 (centres undefined),0,64*,-4,0
COc1cc(C(=O)N/N=C(\C)c2cccs2)cc(OC)c1OC,0,54*,0,1
Cc1ccc2c(ccc(/C=C/c3ccc(N(C)C)cc3)[n+]2C)c1,0,41*,16,4

# Screens (PubChem BioAssay)
